Only some compounds are listed: those with a hit (about 2.9% of all), similar ones and a draw of the others.
MITF act: activators of MITF-driven TRPM1 promoter reporter, primary screen, cell-based, SK-MEL-5, luciferase, single point. AID 588334, 2011. SK-MEL-5 TRPM1-promoter luciferase, 24 h; % of positive control, neutral wells = 0. actives 0.75% (n = 300,000). activation, % at 12.5 µM;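 active means mean activation of at least 80% with every replicate also reaching 80%; inconclusive means mean reaches 80% but some replicate falls short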;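 further: 0% = neutral control wells and 100% = parthenolide positive control wells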
Glyco luc inh: increase of ERlucT glycosylation luciferase signal, primary screen, N-linked glycosylation inhibitor project, D54 ERlucT cells, luminescence, set 2; actives 0.23% (n = 360,000); reporter increase, % at 12.5 µM; D54 ERlucT glycosylation luciferase reporter, 24 h; percent of 100 nM tunicamycin response; AID 588692, 2011;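 active means mean luciferase reporter signal, scaled so untreated is 0 and the glycosylation-blocking control 100, at or above a set limit in every replicate; inconclusive means mean reaches the limit but not every replicate does; inactive means mean below the limit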;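 further: luciferase carries N-glycosylation sites so blocking glycosylation raises the light; 0% = median of neutral control wells and 100% = median of 100 nM tunicamycin wells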
PvdQ inh: P. aeruginosa PvdQ acylase inhibitors, primary screen, biochemical, fluorescence, plate reader and imaging, single point; PvdQ acylase [Pseudomonas aeruginosa LESB58]; purified PvdQ acylase; inhibition, % at 10 µM; actives 0.063% (n = 340,000); AID 488965, 2010; in the data active means inhibition above about 30%, passing the limit was not always enough; inconclusive means no clear call, values can overlap the other calls;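 further: 0% = vehicle neutral wells and 100% = reference inhibitor wells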
esBAF inh: Bmi1 luciferase reporter increase in mESCs, primary screen, esBAF inhibitor project, mouse ES cells, Bmi1 luciferase knock-in, single point; 24 h; 100% = twice the neutral-well signal; reporter increase, % at 12.5 µM; actives 2% (n = 350,000); AID 602393, 2012; in the data active means activation above about 40%; inconclusive means no clear call, values can overlap the other calls;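 further: 0% = median of the plate's neutral control wells and 100% = double that signal; a rise in the Bmi1 reporter signal indicates esBAF inhibition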
Vif imaging: HIV Vif self-association inhibitors, primary screen, imaging, HEK293T, single point. HEK293T cells, Vif self-association by quenched fluorescence, 24 h. inhibition, % at 7.49 µM. actives 0.35% (n = 340,000); in the data active means inhibition above about 50%, passing the limit was not always enough; inconclusive means no clear call, values can overlap the other calls; inactive means below about 31%
Wnt act: Wnt/beta-catenin pathway activators, primary screen, cell-based, plate reader, single point. activation, % at 9.35 µM. actives 1.2% (n = 300,000). Wnt/beta-catenin reporter cell assay, activator; in the data active means activation above about 30%, passing the limit was not always enough; inconclusive means no clear call, values can overlap the other calls;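 further: 0% = neutral control wells and 100% = positive control wells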
* hit, by the source's call.

For C[C@@H]1CCCCO[C@H](CN(C)Cc2ccc(C(=O)O)cc2)[C@H](C)CN([C@@H](C)CO)C(=O)c2cc(NC(=O)Nc3ccc4c(c3)OCO4)ccc2O1 the results were esBAF inh -1.
COc1ccccc1NC(=O)Nc1nc2ccc(S(N)(=O)=O)cc2s1 was read as MITF act 87*, Glyco luc inh 6, PvdQ inh 0, esBAF inh 48*, Vif imaging -6 and Wnt act 21.
C[C@@H]1CN([C@H](C)CO)S(=O)(=O)c2ccc(-c3cccnc3)cc2O[C@H]1CN(C)C(=O)C1CCCCC1 was read as esBAF inh 2.
`CC(=O)c1ccc(OCc2cc(C(=O)N(C)Cc3ccccn3)no2)cc1` gave MITF act 99*, Glyco luc inh 1, PvdQ inh -14, esBAF inh 104*, Vif imaging 2 and Wnt act 19.
Screening COC(=O)c1ccc2c(c1)N(C)CCS2 returned MITF act 5, Glyco luc inh 0, PvdQ inh -18, esBAF inh -4, Vif imaging 0 and Wnt act 1.
`NC(=O)CC(NC(=O)Cc1ccc(Br)cc1)c1ccc(NC2CCCC2)c([N+](=O)[O-])c1` (stereo unspecified) gave MITF act 40, Glyco luc inh 38*, PvdQ inh 0, esBAF inh -9, Vif imaging -9 and Wnt act -8.
Screening Cc1ccc(-c2nc(-c3ccncc3)no2)cc1 returned MITF act 23, Glyco luc inh -12, PvdQ inh 3, esBAF inh 1, Vif imaging 2 and Wnt act 33*.
`CC(C)(C)c1ccc(/C=C/C(=O)Nc2nncs2)cc1` gave MITF act 89*, Glyco luc inh -8, PvdQ inh 3, esBAF inh 26, Vif imaging -5 and Wnt act 26.
For C[C@@H]1CN([C@H](C)CO)C(=O)c2cc(NC(=O)Nc3ccc4c(c3)OCO4)ccc2O[C@@H](C)CCCCO[C@@H]1CN(C)Cc1ccncc1 the results were esBAF inh -4.
`Cc1ccc(NC(=O)c2ccc(F)cc2F)cc1` gave MITF act 60, Glyco luc inh -7, PvdQ inh -3, esBAF inh -51, Vif imaging -3 and Wnt act 46*.
For COc1ccc(OC)c(Cc2nnc(CCC(=O)N3CCC(N4CCCCC4)CC3)o2)c1 the results were MITF act 6, Glyco luc inh -3, PvdQ inh -2, Vif imaging 8 and Wnt act -1.
For CCOC(=O)c1cc2[nH]c3ccccc3c2[n+](-c2ccc([N+](=O)[O-])cc2)c1C the results were MITF act 6, Glyco luc inh 15, PvdQ inh -8 and Vif imaging -4.
CCCCN1C(=S)NC[C@@H]1Cc1cccc2ccccc12 was read as MITF act 32, Glyco luc inh -2, PvdQ inh -9, esBAF inh 59* and Wnt act 12.
Screening COc1cccc(NC(=O)Nc2ccc3c(c2)OCO3)c1 returned MITF act 67, Glyco luc inh -7, PvdQ inh 0, esBAF inh 61*, Vif imaging -1 and Wnt act 40*.
Cn1c2ccccc2c(=O)c2ccc(C#Cc3ccccn3)cc21 was read as Wnt act -1.
For C[C@H](CO)N1C[C@H](C)[C@@H](CN(C)Cc2ccc(C(F)(F)F)cc2)Oc2ccc(NC(=O)C3CCCCC3)cc2CC1=O the results were esBAF inh -5.
C[C@@H]1CCCCO[C@@H](CN(C)S(C)(=O)=O)[C@@H](C)CN([C@H](C)CO)C(=O)c2cc(NC(=O)c3ccncc3)ccc2O1 was read as esBAF inh -4.
